# Potency and affinity values are given separately.
# How the values were obtained:
# [1] = test system: Klebsiella pneumoniae; conditions: Concentration 32 ug.mL-1;; ASSAY_TEST Inhibition of Bacterial Growth; detection method Absorption (OD600); MEDIA CAMHB; plate type 384well; NBS; CORNING #3640; time 18 hr
# [2] = test system: Candida albicans; conditions: Concentration 32 ug.mL-1; ASSAY_TEST Inhibition of Fungal Growth; detection method Absorption (OD530)
# [3] = test system: Cryptococcus neoformans; conditions: Concentration 32 ug.mL-1; ASSAY_TEST Inhibition of Fungal Growth; detection method Resazurin; Absorption (OD600-OD570); plate type 384well; NBS; CORNING #3640
SMILES,Inhibition [1] [%],Inhibition [2] [%],Inhibition [3] [%]
Cc1cccc(C)c1NC(=O)CSc1nnc2c3cc(-c4ccc(F)cc4)nn3ccn12,-6.3,4.52,-11.19
Cc1ccc(Oc2nccn3c(=O)n(CC(=O)Nc4ccccc4F)nc23)cc1,2.86,5.88,-5.76
COc1ccc(-c2cc3c4nn(CC(=O)Nc5ccc(F)cc5)c(=O)n4ccn3n2)cc1,1.02,15.17,-16.6
CCc1cccc(NC(=O)Cn2c(=O)c3nnc(C(C)C)n3c3ccccc32)c1,9.33,1.02,-21.01
COc1cccc(CSc2nnc3c(=O)n(-c4ccc(Br)cc4)ccn23)c1,8.64,19.07,-13.83
O=c1c2nnc(SCc3ccccc3F)n2ccn1-c1ccc(F)cc1,-2.87,2.17,-5.92
Cc1ccc(NC(=O)Cn2nc3c(SC4CCCCC4)nccn3c2=O)cc1F,13.26,-0.51,-26.18
CC(=O)c1ccc(NC(=O)Cn2nc3c(Sc4ccc(C)cc4C)nccn3c2=O)cc1,-3.02,1.94,-20.51
Cc1ccc2c(c1)N(C(=O)Cn1nc3ccc(S(=O)(=O)C(C)(C)C)nn3c1=O)CCO2,13.78,0.51,-14.77
COc1ccc2[nH]cc(C(=O)CSc3nnc4c(=O)n(-c5ccc(C)c(C)c5)ccn34)c2c1,2.12,0.06,-6.08
